Records with an inconclusive call do not appear. Active and inactive are the calls of the source. Unless noted, calls follow the shape of the dose curve; as a rule, active = well fitted curve in the direction sought with a large enough effect; inconclusive = small, poorly fitted or top-dose-only effect, or another doubt; inactive = no such curve, though single readings can be large; an effect the other way counts as inactive or inconclusive.
Legend:
[1] = biological target: Guanine nucleotide-binding protein G(i) subunit alpha-1 (Homo sapiens) (UniProt P63096); test: qHTS Assay for Inhibitors of RGS12 GoLoco Motif Activity (Green Fluorophore) (AID 879);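 also: negative values mean loss of peptide binding seen as reduced polarization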
Sequence of Guanine nucleotide-binding protein G(i) subunit alpha-1 (Homo sapiens) (P63096 whole entry, looked up): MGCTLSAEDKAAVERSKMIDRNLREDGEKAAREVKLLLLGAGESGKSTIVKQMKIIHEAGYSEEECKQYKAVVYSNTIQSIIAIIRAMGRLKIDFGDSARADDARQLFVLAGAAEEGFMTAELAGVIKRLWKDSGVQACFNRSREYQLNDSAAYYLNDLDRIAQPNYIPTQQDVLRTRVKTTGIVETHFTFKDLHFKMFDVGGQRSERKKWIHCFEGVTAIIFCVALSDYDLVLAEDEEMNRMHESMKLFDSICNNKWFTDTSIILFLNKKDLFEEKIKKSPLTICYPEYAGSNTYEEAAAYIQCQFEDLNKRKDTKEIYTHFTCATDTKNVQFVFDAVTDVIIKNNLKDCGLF
How it was run: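 A drop in FITC polarization marked displacement of the FITC-tagged RGS12 GoLoco peptide (10 nM) from Gαi1 (50 nM). Compounds were incubated 10 min at room temperature in Tris pH 7.5 buffer containing 150 mM NaCl, 0.1 mM GDP and 0.05% NP40; unlabeled peptide titration served as control.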

[2] = biological target: Muscarinic acetylcholine receptor M1 (Rattus norvegicus) (UniProt P08482); test: qHTS Assay for Antagonists of Acetylcholine Muscarinic M1 Receptor: Measurement of IP-One Response (AID 944); also: nearly all actives have a fitted effect of over 75% in size
Sequence of Muscarinic acetylcholine receptor M1 (Rattus norvegicus) (P08482 whole entry, looked up): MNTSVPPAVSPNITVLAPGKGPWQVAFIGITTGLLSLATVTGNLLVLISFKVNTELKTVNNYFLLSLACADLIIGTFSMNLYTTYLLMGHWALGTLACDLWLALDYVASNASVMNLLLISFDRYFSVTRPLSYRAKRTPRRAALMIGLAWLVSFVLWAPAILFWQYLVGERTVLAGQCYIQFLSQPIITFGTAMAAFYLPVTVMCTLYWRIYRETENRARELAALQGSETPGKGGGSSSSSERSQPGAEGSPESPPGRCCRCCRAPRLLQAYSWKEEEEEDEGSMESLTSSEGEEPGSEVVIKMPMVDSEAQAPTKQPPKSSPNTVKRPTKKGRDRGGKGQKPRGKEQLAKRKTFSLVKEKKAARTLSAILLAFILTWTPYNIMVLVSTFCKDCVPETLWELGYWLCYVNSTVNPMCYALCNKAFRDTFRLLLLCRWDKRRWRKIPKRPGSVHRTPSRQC
How it was run: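 IP1 accumulation measured via TR-FRET between d2-IP1 and Eu-cryptate anti-IP1 antibody after carbachol (200 nM, EC80) stimulation for 30 min; rat M1-transfected CHO cells received compound 10 min before agonist.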

[3] = biological target: Pyruvate kinase (Leishmania mexicana) (UniProt Q27686); test: qHTS Validation Assay for Inhibitors of Leishmania Mexicana Pyruvate Kinase (AID 945)
Sequence of Pyruvate kinase (Leishmania mexicana) (Q27686 2-499 E452W): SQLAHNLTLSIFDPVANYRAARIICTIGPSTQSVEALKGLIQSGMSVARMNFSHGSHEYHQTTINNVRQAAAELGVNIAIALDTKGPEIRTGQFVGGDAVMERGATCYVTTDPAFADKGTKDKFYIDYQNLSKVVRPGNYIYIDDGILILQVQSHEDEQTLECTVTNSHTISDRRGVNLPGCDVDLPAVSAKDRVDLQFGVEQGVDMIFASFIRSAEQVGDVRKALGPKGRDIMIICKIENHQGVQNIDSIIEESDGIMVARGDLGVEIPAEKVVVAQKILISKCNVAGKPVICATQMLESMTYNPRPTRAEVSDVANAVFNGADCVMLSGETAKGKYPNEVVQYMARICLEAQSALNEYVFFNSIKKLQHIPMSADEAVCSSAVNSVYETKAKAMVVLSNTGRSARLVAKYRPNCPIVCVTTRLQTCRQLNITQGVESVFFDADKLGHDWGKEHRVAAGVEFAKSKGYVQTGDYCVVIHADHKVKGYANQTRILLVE
How it was run: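 Pyruvate kinase activity of E451W LmPYK (0.2 nM) was followed as ATP output after 1 h at room temperature with 0.5 mM PEP and 0.1 mM ADP, detected by PKLight luminescence.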

[4] = biological target: Pyruvate kinase PKM (Homo sapiens) (UniProt P14618); test: qHTS Assay for Activators of Human Muscle Pyruvate Kinase (AID 954; active = well fitted curve in the direction sought with a large enough effect, not every such curve was filed as active)
Sequence of Pyruvate kinase PKM (Homo sapiens) (P14618 whole entry, looked up): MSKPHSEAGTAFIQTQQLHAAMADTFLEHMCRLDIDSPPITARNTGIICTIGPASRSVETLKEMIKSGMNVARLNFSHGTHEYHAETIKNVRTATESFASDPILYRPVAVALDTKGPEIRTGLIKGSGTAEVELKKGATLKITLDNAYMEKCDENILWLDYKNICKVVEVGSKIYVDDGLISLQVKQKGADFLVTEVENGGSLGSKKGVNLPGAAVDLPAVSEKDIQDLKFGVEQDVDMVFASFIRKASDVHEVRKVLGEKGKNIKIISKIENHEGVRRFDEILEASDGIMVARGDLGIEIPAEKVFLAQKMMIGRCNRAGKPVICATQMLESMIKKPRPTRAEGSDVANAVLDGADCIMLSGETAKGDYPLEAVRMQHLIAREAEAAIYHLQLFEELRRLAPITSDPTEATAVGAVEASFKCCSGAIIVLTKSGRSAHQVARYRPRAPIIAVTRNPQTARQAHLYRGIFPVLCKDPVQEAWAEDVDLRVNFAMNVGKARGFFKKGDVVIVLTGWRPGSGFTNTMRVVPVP
How it was run: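 ATP production by PKM2 detected via luciferase luminescence after 1 h room-temperature reaction (0.1 nM enzyme, PEP at Km 0.5 mM, ADP 0.1 mM, pH 7.2 imidazole buffer). Inhibition scaled to no-enzyme control; activation referenced to 0.3 nM enzyme wells.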

[5] = Cell Viability - Jurkat (AID 426;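 active = dose-dependent loss of cell ATP signal giving a full or clear fitted curve, ranked by lower potency value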;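 also: potency is read from the fitted curve at half-maximal effect; cells exposed to compound for 40 hours at 37 °C before ATP read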); conditions: qHTS
How it was run: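 Cytotoxicity taken as drop in cellular ATP (CellTiter-Glo luminescence, 20 min room temperature) after 40 hr, 37C treatment of 5000 Jurkat Clone E6-1 cells per well; concentration-response fitted with Hill equation for AC50.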

[6] = Cell Viability - Mesenchymal (AID 546); conditions: mesenchymal cells viability, qHTS; activity change, negative = cytotoxicity: at 91.7 µM (top of the series);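 also: cells exposed to compound for 40 hours before reading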
How it was run: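 In this qHTS cytotoxicity format, glomerulus-derived human mesenchymal kidney cells received compound for 40 hr, then luciferase-based ATP quantitation. Concentration-response data were fitted with the Hill equation.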

[7] = Cellular Toxicity (caspase-3) SK-N-SH (AID 661);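 also: cells exposed to compound for 16 hours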
How it was run: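 Caspase 3/7 activation was read by luminogenic substrate cleavage after 16 hour treatment of SK-N-SH cells. Signal was scaled between DMSO and 10 uM staurosporine, and concentration-response data were fitted with the Hill equation for AC50.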

[8] = Cell Viability - LYMP2-023 (AID 975);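 also: cellular ATP measured by luciferase luminescence as viability proxy; cells exposed to compound for 24 hours at 37 °C; nearly all actives have a fitted effect of over 55% in size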
How it was run: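 Intracellular ATP, read by CellTiter-Glo luminescence, reports viability after 24 hr compound exposure at 37 C. 2500 lymphoblastoid cells/well (LYMP2-023) seeded 5 hr beforehand; Hill fits give AC50; positive control tetraoctylammonium bromide.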

[9] = Cell Viability - LYMP2-025 (AID 976)
How it was run: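 Cytotoxicity read as loss of intracellular ATP (luciferase luminescence) after 24 h compound treatment at 37 C. Uses LYMP2-025 lymphoblastoid cells in 1536-well format; Hill-equation modelling gives AC50; tetraoctylammonium bromide as positive control.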

[10] = Cell Viability - LYMP2-008 (AID 980); also: nearly all actives have a fitted effect of over 60% in size
How it was run: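 Cytotoxicity determined from ATP-dependent luciferase luminescence (CellTiter-Glo) following 24 h compound exposure of human lymphoblastoid LYMP2-008 cells at 37 C. Concentration-response data fitted to the Hill equation to give AC50.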

[11] = biological target: Estrogen receptor (Homo sapiens) (UniProt P03372); test: qHTS assay for small molecule antagonists of estrogen receptor alpha signaling (AID 588513; active = well fitted curve in the direction sought with a large enough effect in the signal ratio, with a control signal flat, not every such curve was filed as active; the % refers to the signal ratio)
Sequence of Estrogen receptor (Homo sapiens) (P03372 whole entry, looked up): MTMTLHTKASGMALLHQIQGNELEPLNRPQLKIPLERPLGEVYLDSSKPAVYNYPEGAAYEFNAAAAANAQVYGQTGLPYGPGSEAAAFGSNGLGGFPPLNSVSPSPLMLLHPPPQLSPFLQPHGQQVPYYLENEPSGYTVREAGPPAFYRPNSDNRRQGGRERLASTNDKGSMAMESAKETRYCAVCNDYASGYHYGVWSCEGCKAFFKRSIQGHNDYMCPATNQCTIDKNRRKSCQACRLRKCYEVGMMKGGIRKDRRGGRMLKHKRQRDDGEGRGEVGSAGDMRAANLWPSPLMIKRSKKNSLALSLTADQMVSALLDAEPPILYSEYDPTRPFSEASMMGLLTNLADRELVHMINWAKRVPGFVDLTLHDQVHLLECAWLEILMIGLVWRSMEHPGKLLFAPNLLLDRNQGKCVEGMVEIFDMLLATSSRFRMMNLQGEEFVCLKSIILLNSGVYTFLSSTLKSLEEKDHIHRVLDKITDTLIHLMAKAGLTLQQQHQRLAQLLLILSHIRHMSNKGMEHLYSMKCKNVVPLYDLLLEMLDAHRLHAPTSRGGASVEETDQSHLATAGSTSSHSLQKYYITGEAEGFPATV
How it was run: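 Fluorescence from CCF4 substrate after 2 h at room temperature gave reporter activity; cells had been exposed to compound and 0.5nM 17-beta-estradiol for 18 h at 37 C. Hill-equation fitting yielded IC50 and maximal response.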

[12] = biological target: Estrogen receptor (Homo sapiens) (UniProt P03372); test: qHTS assay for small molecule agonists of estrogen receptor alpha signaling (AID 588514; calls by dose curve; also: nearly all actives have a fitted effect of over 70% in size)
How it was run: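 EC50 and efficacy came from Hill fits of beta-lactamase reporter signal (CCF4 dye, 2 h at room temperature) scaled between DMSO and 20 nM 17-beta-estradiol. Agonist mode: HEK293 ER-alpha-UAS-bla cells in charcoal/dextran-stripped serum medium, 18 h compound exposure at 37 C.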

[13] = biological target: Peroxisome proliferator-activated receptor gamma (Homo sapiens) (UniProt P37231); test: qHTS assay for small molecule agonists of peroxisome proliferator-activated receptor gamma signaling (AID 588536; active = well fitted curve in the direction sought with a large enough effect in the signal ratio, with a control signal flat, not every such curve was filed as active; the % refers to the signal ratio)
Sequence of Peroxisome proliferator-activated receptor gamma (Homo sapiens) (P37231 whole entry, looked up): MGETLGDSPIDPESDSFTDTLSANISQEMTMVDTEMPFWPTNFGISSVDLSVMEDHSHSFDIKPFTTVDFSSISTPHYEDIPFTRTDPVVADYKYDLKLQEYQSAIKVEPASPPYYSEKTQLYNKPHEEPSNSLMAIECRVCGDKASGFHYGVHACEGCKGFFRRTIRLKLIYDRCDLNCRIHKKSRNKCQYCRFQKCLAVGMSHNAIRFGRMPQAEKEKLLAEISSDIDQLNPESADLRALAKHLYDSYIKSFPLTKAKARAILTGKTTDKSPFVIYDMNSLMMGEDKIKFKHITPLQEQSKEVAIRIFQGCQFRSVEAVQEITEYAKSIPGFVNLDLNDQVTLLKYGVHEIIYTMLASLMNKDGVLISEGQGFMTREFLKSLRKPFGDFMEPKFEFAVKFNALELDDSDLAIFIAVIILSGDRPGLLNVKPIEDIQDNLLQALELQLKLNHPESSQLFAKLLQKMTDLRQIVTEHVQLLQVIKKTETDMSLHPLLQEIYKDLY
How it was run: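 This is an agonist-mode beta-lactamase reporter assay in HEK293 PPAR-gamma-UAS-bla cells with 1% charcoal/dextran FBS. Compound titrations ran 16 h at 37 C before CCF4 detection. EC50 and efficacy are Hill fits scaled to 2 uM rosiglitazone (100%) and DMSO basal.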

[14] = qHTS assay for small molecule antagonists of the retinoid-related orphan receptor gamma (ROR-gamma) signaling pathway - cell viability counter screen (AID 720652; active = well fitted curve in the direction sought with a large enough effect in the repeat runs; an effect the other way counts as inactive or inconclusive;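 also: CHO reporter cells with doxycycline-induced ROR-gamma expression; compound exposure lasted 16 hr before ATP read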)
How it was run: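 Cytotoxicity counter screen: intracellular ATP (CellTiter-Glo luminescence) measured in the doxycycline-induced CHO RORE-luciferase reporter line after 16 hr compound exposure at 37 C, 5% CO2.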

Measured: Potency

CCCC[S@@](=N)(=O)CC[C@@H](N)C(=O)O
inactive: [1] | [2] | [3] | [4]

C=C(C)[C@@H]1CC=C(C(=O)O)CC1
inactive: [1] | [2] | [3] | [4]

COc1c2c(nc3ccccc13)O[C@@H]([C@@](C)(O)CO)C2
inactive: [1] | [2] | [4]

Nc1nc(Cl)nc2c1ncn2[C@@H]1O[C@@H](COP(=O)(O)OP(=O)(O)OP(=O)(O)O)[C@@H](O)[C@H]1O
inactive: [1] | [2] | [3] | [4]

CC(=O)[C@@H]1CC[C@@H]2[C@@H]3CC=C4C[C@H](OS(=O)(=O)O)CC[C@@]4(C)[C@H]3CC[C@]21C
inactive: [1] | [3] | [4]

OC[C@@H]1O[C@@H](n2cnc3c(NC4CCCCC4)ncnc32)[C@@H](O)[C@H]1O
inactive: [1] | [2] | [4]

CCCCCCCCCCCCCCCC(=O)NC[C@@H](COP(=O)([O-])OCC[N+](C)(C)C)OCC
inactive: [1] | [3] | [4]

CC[C@H](C)[C@@H]1O[C@]2(CC[C@@H]1C)C[C@H]1C[C@H](CC=C(C)[C@@H](O[C@H]3C[C@H](OC)[C@H](O[C@H]4C[C@H](OC)[C@H](O)[C@H](C)O4)[C@H](C)O3)[C@@H](C)C=CC=C3CO[C@@H]4[C@@H](O)C(C)=C[C@H](C(=O)O1)[C@@]34O)O2
inactive: [4]

C[C@@H]1C[C@@H]2[C@H]3CCC4=CC(=O)C=C[C@]4(C)[C@]3(Cl)[C@@H](O)C[C@@]2(C)[C@@]1(O)C(=O)CO
inactive: [1] | [3] | [4]

O=S(=O)(NCCNC/C=C\c1ccc(Br)cc1)c1cccc2cnccc12
inactive: [1] | [3] | [4]

CN1[C@@H]2CC[C@H]1CC(NC(=O)c1nn(C)c3ccccc13)C2 (some centres not stated)
inactive: [1] | [2] | [3] | [4]

CSC(N)=NCCC[C@@H](N)C(=O)O
inactive: [1] | [2] | [4]

COc1cc2nc(N3CCN(C(=O)OCc4ccccc4)[C@H](C(=O)NC(C)(C)C)C3)nc(N)c2cc1OC
inactive: [1] | [2] | [3] | [4]

Nc1c2c(nc3ccccc13)CCC[C@H]2O
inactive: [1] | [2] | [4]

Cc1ccc(C(=O)O[C@@H](C(=O)O)[C@@H](OC(=O)c2ccc(C)cc2)C(=O)O)cc1 (tested in a mixture with another compound)
inactive: [1] | [2] | [3]

CN(C)C(=O)/N=N\C(=O)N(C)C
inactive: [1] | [2] | [3] | [4]

CCNC(=S)NCC
inactive: [5] > 92 µM | [6] | [7] | [8] | [9] | [10] | [11] | [12] | [13] | [14]

Source: PubChem BioAssay (NCATS)
